# Compound activity as filed in PubChem.
# Hits are enriched below; roughly 21% of the tested compounds scored in any of these assays.
# Sm TGR block: S. mansoni TGR enzyme inhibition | Q962Y6 | purified TGR, DTNB reduction, TNB absorbance 405 nm | Potency, µM (doses to about 114 µM), for inactives: at the top dose activity change, negative = inhibition, most hits filed as inhibitors | 3% of 360,000 active | AID 485364; note: potency is the fitted concentration of half-maximal effect; % is set by controls: 0 for no effect and ±100 for the full control effect; nearly all actives have a fitted effect of over 60% in size
#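 Kinetic colorimetric format: TGR-catalysed, NADPH-driven DTNB reduction monitored via TNB absorbance. Enzyme dispensed at 20 nM; compound exposure 15 min at room temperature before reaction start.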
# Pf growth 48h: P. falciparum growth inhibition at 48 hours (one generation); P. falciparum luciferase growth in erythrocytes, 48 h; Potency, µM (titrated, usually from 28.7 µM), for inactives: at the highest dose activity change, negative = inhibition, most hits filed as inhibitors; AID 504832; 5.9% of 310,000 active; note: potency is the fitted concentration of half-maximal effect; % is set by controls: 0 for no effect and ±100 for the full control effect
#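 Luminescence readout; reporter = integrated firefly luciferase in P. falciparum. RBC culture at 2% hematocrit, 0.1% parasitemia final, 37 C/5% CO2; decreased signal taken as growth inhibition.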
# Shiga toxin inh: inhibitors of Shiga toxin in Vero cells; Vero cells, Shiga toxin protein synthesis inhibition reporter; inhibition, % at 38.7 µM; 9.2% of 290,000 active; AID 2315; in the data active = inhibition mostly above about 28%, no sharp cut-off; inactive = mostly below about 43%; note: 0% is about no effect
# NS1 function inh: inhibitors of influenza NS1 protein function; Potency, µM (titrated, usually from 46.1 µM), for the others: at the highest dose activity, positive = more growth; 0.4% of 270,000 active; AID 2326; calls by dose curve; note: potency is the fitted concentration of half-maximal effect; actives are rising curves; nearly all actives have a fitted effect of over 50% in size
#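 In this qHTS, NS1 from influenza A is expressed in budding yeast, where it slows growth. Cells are switched from glucose to 2% galactose medium (pH 6.0, -URA), treated with compound, and growth recovery is read at OD600.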
# Pf growth 96h: P. falciparum growth inhibition at 96 hour, primary screen for plastid delayed-death inhibitors. 6.9% of 320,000 active. Potency, µM (highest dose often 28.7 µM), for the others: at the highest dose activity change, negative = inhibition, actives largely listed as inhibitors. AID 504834. P. falciparum luciferase reporter growth, 96 h; note: potency is the fitted concentration of half-maximal effect; % is set by controls: 0 for no effect and ±100 for the full control effect
#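 P. falciparum expressing integrated firefly luciferase, in erythrocytes at 2% hematocrit, 0.05% parasitemia, incubated with compounds 96 h at 37 C, 5% CO2. Growth inhibition read as loss of luminescence; two-generation exposure targets delayed-death apicoplast inhibitors.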
# CHX counter: affects cycloheximide protein synthesis inhibition readout, counter-screen; 12% of 300,000 active; max response, %; cell reporter, cycloheximide protein synthesis inhibition counterscreen; AID 2314; in the data active = max response mostly above about 13%, no sharp cut-off; inactive = mostly below about 14%; note: read at 38.3 µM for the half of the compounds with a filed dose; 0% is about no effect
# An asterisk follows results filed as active; u = inconclusive; x = not tested or not shown; + = active, no number; ! = not active in a repeat; [ ] = dose if it differs, or a comment. Unless noted, calls come from the whole dose curve; as a rule, active = well fitted curve in the direction sought with a large enough effect; inconclusive = small, poorly fitted or top-dose-only effect, or another doubt; inactive = no such curve, though single readings can be large; an effect the other way counts as inactive or inconclusive.
SMILES,Sm TGR block,Pf growth 48h,Shiga toxin inh,NS1 function inh,Pf growth 96h,CHX counter
Cc1nc(Nc2ccc3c(c2)OCCO3)c2c(C)c(C)sc2n1,0%,3%,45,x,38%,20*
CC(C)C(=O)Nc1sc2c(c1C(N)=O)CCN(Cc1ccccc1)C2,-7%,29%,-2,0%,62%,-1
O=C1C(C=NCc2ccccn2)=C(O)c2ccccc21,3%,184%,136*,0%,3%,59*
CCCc1nc2ccc(NC(=O)c3ccco3)cc2c(=O)n1Cc1ccccc1Cl,-11%,2.3µM*,0,15%,0%,1
CSc1ccccc1OCc1cc(C(=O)NCCCn2nc(C)cc2C)no1,0%,-51%,30,-30%,u,4
CCC(C)Nc1nc(Cl)nc(NCCOc2ccccc2)n1 (stereo unspecified),-22%,5%,31,-13%,u,33*
O=C(COc1ccc2cc(-c3ccccc3)c(=O)oc2c1)NCC1CCC(C(=O)O)CC1 (stereo unspecified),0%,44%,-3,-7%,-11%,-4
CCCCN(C(=O)CCn1c(=O)oc2ccccc21)c1ccccc1,25µM*!,u,-3,-2%,u,-1
CCc1ccc(OC(=O)c2cncc(Br)c2)cc1,0%,9%,22,-3%,u,18*
O=C(Nc1ccccc1Cl)NC1(C(=O)NCc2cccnc2)CCCCC1,35%,-27%,-7,-4%,14%,-4
COC(=O)c1ccc(NC(=O)Nc2ccccc2C)cc1,-1%,197%,73*,x,u,23*
CC(=O)Nc1ccc(NC(=O)C(C)OC(=O)CNS(=O)(=O)c2cccc(Cl)c2)cc1 (stereo unspecified),14%,7%,-11,x,14%,-4
CC1=C(C(=O)O)N2C(=O)C(NC(=O)Cc3ccccc3)C2SC1 (stereo unspecified),-22%,2%,-10,7%,21%,-2
O=C(COC(=O)c1ccc2c(c1)OCO2)NCc1ccc2c(c1)OCO2,-12%,x,26,3%,19%,-3
Cc1cc(C(=O)CSC(=S)SC(C)(C)C)ccc1Cl,x,x,x,-7%,x,x
O=C(Nc1ccn(-c2ccccc2)n1)c1ccc(Cl)cc1,3%,40%,106*,-9%,u,45*
COC(=O)C1=C(C)NC(=O)/C1=C\c1cc(C)n(-c2c(C)cccc2C)c1C,-34%,x,-10,-59%,2.6µM*,-2
O=C1COc2ccc(C(=O)COC(=O)CNC(=O)c3ccco3)cc2N1,-28%,-3%,-14,x,13%,-2
CCN1C(=O)/C(=C\C=C\c2ccccc2[N+](=O)[O-])SC1=S,10%,u,43,x,17%,22
Cc1ccc(NC(=O)NNC(=O)c2cc3ccccc3cc2O)c(C)c1,-4%,4%,9,11%,21%,-3
CCNC(=O)NC(=O)CSc1ccc(S(=O)(=O)N(C)C2CCCCC2)cn1,-5%,12µM*,x,x,9.3µM*,x
O=C(CSc1ccccc1)Nc1ccc2sccc2c1,-9%,49%,45*,-1%,42%,45*
CC(C)(C)C1CCc2c(sc(NC(=O)c3cccs3)c2C(N)=O)C1 (stereo unspecified),-6%,187%,63*,1%,-5%,32*
CC(=O)Nc1sc2c(c1C#N)CCN(Cc1ccccc1)C2,-7%,34%,3,2%,32%,7
O=C(O)C(c1ccccc1)N1C(=O)c2ccccc2C1=O (stereo unspecified),30%,-12%,-11,21%,1%,-1
SMILES,Sm TGR block,Pf growth 48h,Shiga toxin inh,NS1 function inh,Pf growth 96h,CHX counter
Cc1c(N2C(=O)/C(=C/C3CC=CCC3)SC2=S)c(=O)n(-c2ccccc2)n1C (stereo unspecified),7.9µM*,-15%,-12,2%,-4%,-4
Cc1ccc(SC[C@H](Cc2ccccc2)N2CC[C@@H](NC(=O)OCc3ccccc3)CCC2=O)cc1,4%,u,-10,-6%,8.3µM*,2
O=C(COC(=O)c1cccnc1Cl)Nc1ccc2c(c1)OCCO2,33%,26%,115*,2%,29%,49*
CC(=O)NC(C)c1nc2ccccc2n1Cc1ccccc1Cl (stereo unspecified),-2%,x,x,x,x,x
COc1cccc(/C=C2\SC(=O)N(CCC(=O)N3CCCCC3CCO)C2=O)c1 (stereo unspecified),-5%,u,13,-20%,10µM*,7
COC(=O)c1ccc(-n2nnc(-c3nc(-c4ccccc4Cl)no3)c2C)cc1,5%,x,x,x,x,x
COc1cccc(/C=N/NC(=O)CSc2nnc(C)n2-c2ccccc2)c1O,3%,45%,14,-1%,33%,-1
O=C(CSc1ccccc1)Nc1ccc2c(c1)C(=O)NC2=O,-5%,23%,18,0%,33%,7
CC(=O)O[C@H]1Cc2ccccc2N(C(N)=O)c2ccccc21,x,x,-15,x,x,-7
O=C(CSC1=NCCS1)Nc1cccc2ccccc12,0%,x,-6,u,37%,-1
CN(C)S(=O)(=O)c1ccc(NC(=O)N2CCN(c3ccccc3Cl)CC2)cc1,3%,13µM*,15,6%,u,-3
O=c1c2ccccc2nc(-c2ccccc2)n1Cc1ccco1,u,-16%,2,-9%,u,-6
CCOc1cc(-c2nnc(-c3ccco3)o2)cc(OCC)c1OCC,-2%,u,+,7%,x,22*
Cc1ccc(NC(=S)NNC(=O)c2ccccc2O)c(C)c1,9%,u,97*,-7%,-3%[5.75 µM],33*
CCOc1ccccc1NC(=O)CSc1c(C)cnc2c1c(=O)n(C)c(=O)n2C,-3%,x,x,x,x,x
Cc1ccc(NC(=O)CN(CCc2ccccc2)S(=O)(=O)c2ccccc2)c(C)c1,5%,x,x,x,x,x
COCCNC(=S)Nc1ccc(Cl)c(Cl)c1,u,13%,5,-3%,u,15*
O=c1[nH]c(C2CCCN(S(=O)(=O)c3ccccc3)C2)nc2c1nnn2Cc1cccc(Cl)c1 (stereo unspecified),4%,u,-7,u,u,-6
CC(C)CC(C(=O)O)C(C)CC(=O)Nc1ccn(-c2ccccc2)n1 (stereo unspecified),-5%,11%,2,14%,-25%,-5
